# Measured values taken from PubChem BioAssay (Tox21).
# Inconclusive results are not listed. Where a call stands in place of a potency, no number is given. A structure can be active in one record and inactive in another. Calls of active or inactive are those of the source. Unless noted, calls follow the shape of the dose curve; as a rule, active = well fitted curve in the direction sought with a large enough effect in the repeat runs; inconclusive = weak or mixed curves; inactive = no such curve, though single readings can be large; an effect the other way counts as inactive or inconclusive.
# Experiments:
# [1] = qHTS assay to identify small molecule agonists of the vitamin D receptor (VDR) signaling pathway - cell viability counter screen (AID 743224); also: series mostly up to about 63 µM; nearly all actives have a fitted effect of over 50% in size
# How it was run: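 Cells: VDR-bla, 2,000/well, settled 4 h. Treatment: compounds in DMSO, 16 h, 37C/5% CO2. Readout: CellTiter-Glo luminescence after 30 min RT.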
# [2] = qHTS assay to identify small molecule agonists of the NFkB signaling pathway (AID 1159509; active = well fitted curve in the direction sought with a large enough effect in the signal ratio in the repeat runs, not every such curve was filed as active; the % refers to the signal ratio; also: series mostly up to about 61 µM)
# How it was run: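 Pathway activation was measured in ME-180 cells stably expressing beta-lactamase under NF-kB response element control. Substrate cleavage was read as the 460/530 nm emission shift after 5 hr compound incubation.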
# [3] = qHTS assay to identify small molecule agonists of the NFkB signaling pathway - cell viability counter screen (AID 1159515; calls by dose curve; also: series mostly up to about 61 µM; nearly all actives have a fitted effect of over 55% in size)
# How it was run: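 Cells are seeded (2,000 NFkB-bla ME-180 per well), rested overnight, and dosed with DMSO-dissolved compounds for 5 hr at 37 C. Viability is then read by CellTiter-Glo luminescence after 30 min at room temperature.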
# [4] = qHTS assay to identify small molecule agonists of the endoplasmic reticulum stress response signaling pathway (AID 1159516; active = well fitted activation curve with a large enough effect in the signal ratio in the repeat runs, not every such curve was filed as active; the % refers to the signal ratio)
# How it was run: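 Cells are seeded at 1,500 per well and incubated overnight. Compounds in DMSO are added for 5 hr at 37 C, then beta-lactamase FRET substrate for 2 hr at room temperature, and fluorescence at 460 and 530 nm is measured.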
# [5] = qHTS assay to identify small molecule agonists of the endoplasmic reticulum stress response signaling pathway - cell viability counter screen (AID 1159517; calls by dose curve;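 also: HeLa cells carrying an ER stress response element beta-lactamase reporter; series mostly up to about 61 µM; nearly all actives have a fitted effect of over 50% in size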)
# How it was run: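 Cpd-treated ESRE-bla HeLa (5 hr, 37 C) → LiveBLAzer 2 hr RT → CellTiter-Glo 30 min RT → luminescence.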
# [6] = qHTS assay to identify small molecule antagonists of the retinoid-related orphan receptor gamma (ROR-gamma) signaling pathway - cell viability counter screen (AID 1159520); also: nearly all actives have a fitted effect of over 50% in size; also: potency is read from the fitted curve at half-maximal effect
# How it was run: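 Tet-on ROR gamma CHO cells (1,000/well) were plated 4 hr, given compounds in DMSO for 2 hr at 37 C, then induced with 1 uM final doxycycline for 16 hr. Viability was read as ATP by CellTiter-Glo luminescence after 30 min.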
# [7] = qHTS assay to identify small molecule agonists of the AP-1 signaling pathway - cell viability counter screen (AID 1159525; calls by dose curve; also: nearly all actives have a fitted effect of over 55% in size; also: potency is read from the fitted curve at half-maximal effect)
# How it was run: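 Each titration point was normalised to DMSO and tetra n-octyl ammonium bromide controls. The read was Cell Titer Glo luminescence after 30 min at RT, following 5 h compound exposure of ME-180 AP-1-bla cells at 37 °C.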
# [8] = qHTS assay to identify small molecule agonists of the AP-1 signaling pathway (AID 1159526; calls by dose curve; also: potency is read from the fitted curve at half-maximal effect)
# [9] = molecular target: Retinoic acid receptor RXR-alpha (Homo sapiens) (UniProt P19793); assay: qHTS assay to identify small molecule agonists of the RXR signaling pathway (AID 1159527; calls by dose curve; also: nearly all actives have a fitted effect of over 35% in size; also: potency is read from the fitted curve at half-maximal effect)
# How it was run: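 GeneBLAzer RXR-alpha-UAS-bla HEK 293T cells in medium with 2% charcoal-stripped FBS, pre-incubated 5 hr at 37 C, then exposed to compounds 16 hr. Beta-lactamase reporter read by FRET substrate, 2 hr room temperature, 460/530 nm emission.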
# [10] = qHTS assay to identify small molecule agonists of the RXR signaling pathway - cell viability counter screen (AID 1159529); also: nearly all actives have a fitted effect of over 50% in size; also: potency is read from the fitted curve at half-maximal effect
# How it was run: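 RXR-alpha-UAS-bla HEK 293T cells in medium with 2% charcoal-stripped FBS were preincubated 5 hr, then exposed to compounds for 16 hr at 37 C. Viability was read as CellTiter-Glo luminescence after 30 min at room temperature.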
# [11] = qHTS assay to identify small molecule antagonists of the retinoid acid receptor (RAR) signaling pathway - cell viability counter screen (AID 1159551); also: nearly all actives have a fitted effect of over 35% in size
# How it was run: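 Cells (C3RL4) are plated, incubated overnight, dosed with compound in DMSO, then given retinol at 1 uM final. After 6 h at 37 C, CellTiter-Glo is added and luminescence read following 30 min at room temperature.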
# [12] = qHTS assay to identify small molecule antagonists of the retinoic acid receptor (RAR) signaling pathway (AID 1159552; also: nearly all actives have a fitted effect of over 50% in size)
# How it was run: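 RARE-luc C3RL4 cells; cpds + 1 uM (final) retinol, 6 hr, 37 C/5% CO2; luciferase reagent, 30 min RT, luminescence readout. Inhibitors of retinol-driven signal scored.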
# [13] = qHTS assay to identify small molecule agonists of the retinoic acid receptor (RAR) signaling pathway (AID 1159553)
# How it was run: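 Seed C3RL4 reporter cells at 1,000 per well and incubate overnight at 37 C. Add compounds in DMSO, incubate 6 hr. Add luciferase reagent, wait 30 min at room temperature, read luminescence.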
# [14] = qHTS assay to identify small molecule antagonists of the vitamin D receptor (VDR) signaling pathway - cell viability counter screen (AID 743225); also: nearly all actives have a fitted effect of over 50% in size
# How it was run: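 VDR-bla HEK 293T cells, 4 h pre-incubation at 37C, then compound plus 1-alpha,25-dihydroxyvitamin D3 (3 nM final) for 16 h. After the beta-lactamase FRET read, CellTiter-Glo was added to the same wells; luminescence after 30 min at room temperature.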
# [15] = molecular target: Nuclear receptor ROR-gamma (Homo sapiens) (UniProt P51449); assay: qHTS assay to identify small molecule antagonists of the retinoid-related orphan receptor gamma (ROR-gamma) signaling pathway (AID 1159521; also: nearly all actives have a fitted effect of over 50% in size; also: potency is read from the fitted curve at half-maximal effect)
# How it was run: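 Tet-on RORγ CHO cells carrying a ROR response element–luciferase reporter were pretreated with compounds for 2 h, then induced with 1 uM (final) doxycycline hyclate for 16 h at 37 C. Antagonism was read as decreased ONE-Glo luminescence.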
# [16] = qHTS assay to identify small molecule antagonists of the estrogen related receptor (ERR) signaling pathway - cell viability counter screen (AID 1224818); also: series mostly up to about 46 µM
# How it was run: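 ERR cells, 2,000/well; 6 h settle at 37 C/5% CO2; compound pin transfer (DMSO); 17.5 h at 37 C; CellTiter-Fluor, 30 min, fluorescence read.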
# [17] = qHTS assay to identify small molecule antagonists of the estrogen related receptor (ERR) signaling pathway (AID 1224819)
# How it was run: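 qHTS in ERR cells, 2,000/well, 1536 format. Cpd (DMSO) added after 6 h settle, 18 h 37 C. One-Glo luminescence, 30 min RT.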
# [18] = qHTS assay to identify small molecule agonists of the estrogen related receptor (ERR) signaling pathway (AID 1224820)
# How it was run: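 An ERR cell line provided by NTP was seeded at 2,000 cells per well and allowed to settle for 6 h before compounds in DMSO were added. After 18 h at 37 C, luciferase activity was measured by One-Glo luminescence.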
# [19] = tested on: estrogen-related receptor alpha (ERRalpha) with PGC-1alpha coactivator, human; assay: qHTS assay to identify small molecule antagonists of the estrogen related receptor signaling pathway with the pleiotropic PPARgamma coactivator (PGC) (AID 1224821; calls by dose curve)
# How it was run: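 A PGC/ERR cell line supplied by NTP is seeded, allowed 6 h at 37 C, and treated with test compounds in DMSO for 18 h. Signal is then measured as luciferase luminescence using One-Glo.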
# [20] = qHTS assay to identify small molecule antagonists of the estrogen related receptor signaling pathway with the pleiotropic PPARgamma coactivator (PGC) cell viability counter screen (AID 1224822;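 also: series mostly up to about 46 µM; viability read after 17.5 h compound exposure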)
# How it was run: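 Multiplexed viability counter screen run in PGC/ERR cells treated with compounds for 17.5 h at 37 C; live-cell protease signal measured by CellTiter-Fluor fluorescence.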
# Chain of Retinoic acid receptor RXR-alpha (Homo sapiens) (P19793 whole entry, looked up): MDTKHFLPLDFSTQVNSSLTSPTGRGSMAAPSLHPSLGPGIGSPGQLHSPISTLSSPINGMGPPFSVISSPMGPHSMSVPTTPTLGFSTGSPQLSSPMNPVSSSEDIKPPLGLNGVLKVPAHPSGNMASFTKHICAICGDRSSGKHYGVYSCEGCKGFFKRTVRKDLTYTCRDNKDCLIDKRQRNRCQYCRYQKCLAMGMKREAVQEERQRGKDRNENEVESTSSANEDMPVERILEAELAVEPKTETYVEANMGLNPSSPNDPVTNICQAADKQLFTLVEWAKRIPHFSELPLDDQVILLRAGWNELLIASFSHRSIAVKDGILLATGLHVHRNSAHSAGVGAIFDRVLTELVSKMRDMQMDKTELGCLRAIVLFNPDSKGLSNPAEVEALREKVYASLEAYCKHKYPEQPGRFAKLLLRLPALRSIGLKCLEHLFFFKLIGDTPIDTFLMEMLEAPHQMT
Structure (SMILES),outcome [1],outcome [2],outcome [3],outcome [4],outcome [5],Potency [6],Potency [7],Potency [8],Potency [9],Potency [10],outcome [11],Potency [12],outcome [13],outcome [14],Potency [15],outcome [16],outcome [17],Potency [18],outcome [19],outcome [20]
O=C(O)CCCCC(=O)O,inactive,inactive,inactive,inactive,inactive,inactive,inactive,inactive,inactive,inactive,inactive,–,–,–,–,–,–,–,–,–
CCCCCCCCCCCCCCCC(=O)O,–,inactive,inactive,inactive,inactive,inactive,inactive,inactive,inactive,inactive,inactive,inactive,inactive,–,–,–,–,–,–,–
Cc1noc(NS(=O)(=O)c2ccc(N)cc2)c1C,–,inactive,inactive,inactive,inactive,inactive,inactive,inactive,inactive,inactive,inactive,inactive,inactive,–,–,–,–,–,–,–
COc1ccc2[nH]cc(CCNC(C)=O)c2c1,inactive,inactive,inactive,inactive,inactive,inactive,inactive,inactive,inactive,inactive,inactive,–,–,inactive,inactive,inactive,inactive,inactive,inactive,inactive
O=C(O)CS,inactive,inactive,inactive,inactive,inactive,inactive,inactive,inactive,inactive,inactive,inactive,–,–,–,–,–,–,–,–,–
c1ccc2[nH]ccc2c1,inactive,inactive,inactive,inactive,inactive,2.69 µM (active) and inactive,42.9 µM (active) and inactive,inactive,inactive,48.2 µM (active) and inactive,inactive,–,–,–,1.35 µM (active) and inactive,–,–,–,–,–
CC(=O)OCC(COC(C)=O)OC(C)=O,–,inactive,inactive,inactive,inactive,inactive,inactive,inactive,inactive,inactive,inactive,–,–,inactive,inactive,–,–,–,–,–
Cn1cc[nH]c1=S,–,inactive,inactive,inactive,inactive,inactive,inactive,54.9 µM (active) and inactive,–,inactive,inactive,inactive,inactive,inactive,inactive,–,–,–,–,–
NC(=O)NC1NC(=O)NC1=O (stereo unspecified),inactive,inactive,inactive,inactive,inactive,inactive,inactive,inactive,inactive,inactive,inactive,–,–,–,inactive,–,–,–,–,–
Nc1ccc(S(=O)(=O)Nc2nccs2)cc1,–,inactive,inactive,inactive,inactive,inactive,inactive,inactive,19.6 µM (active) and inactive,inactive,inactive,inactive,inactive,inactive,–,–,–,–,–,–
C[C@]12C=CC(=O)C=C1CC[C@@H]1[C@@H]2[C@@H](O)C[C@@]2(C)[C@H]1CC[C@]2(O)C(=O)CO,–,inactive,inactive,inactive,inactive,inactive,inactive,inactive,inactive,inactive,inactive,inactive,inactive,inactive,inactive,–,–,–,–,–
Cc1ccccc1C(OCCN(C)C)c1ccccc1 (stereo unspecified),inactive,inactive,inactive,inactive,inactive,inactive,inactive,–,–,inactive,inactive,inactive,inactive,inactive,inactive,inactive,inactive,inactive,–,inactive
O=C1CN(/N=C/c2ccc([N+](=O)[O-])o2)C(=O)N1,inactive,inactive,inactive,inactive,inactive,inactive,inactive,inactive,inactive,inactive,inactive,inactive,inactive,–,–,–,–,–,–,–
O=c1cc[nH]c(=S)[nH]1,–,inactive,inactive,inactive,inactive,inactive,inactive,inactive,493 nM (active) and inactive,inactive,inactive,inactive,inactive,inactive,inactive,–,–,–,–,–
O=S(=O)(O)NC1CCCCC1,inactive,inactive,inactive,inactive,inactive,inactive,inactive,inactive,inactive,inactive,inactive,inactive,inactive,–,–,–,–,–,–,–
NNC(=O)c1ccncc1,–,inactive,inactive,inactive,inactive,inactive,inactive,inactive,inactive,inactive,inactive,–,–,inactive,inactive,–,–,–,–,–
Cc1ccc(C)c(OCCCC(C)(C)C(=O)O)c1,–,inactive,inactive,inactive,inactive,inactive,inactive,inactive,inactive,inactive,inactive,inactive,inactive,inactive,inactive,–,–,–,–,–
CCCC(O)C(CC)CO (stereo unspecified),inactive,inactive,inactive,inactive,inactive,inactive,inactive,inactive,inactive,inactive,inactive,–,–,–,inactive,–,–,–,–,–
O=C(O)c1cccnc1,inactive,inactive,inactive,inactive,inactive,inactive,inactive,inactive,–,inactive,inactive,–,–,–,inactive,–,–,–,–,–
